Experimental data: the supplement of paper PMC4709259
Structures can show the parent of a compound that is named as a salt. ± gives the standard deviation.

Assays:
Jurkat [1] = assay: mean cell size (FSC-A) relative to DMSO control (fraction of control); higher = larger cells; settings: 48 h
In short: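 Jurkat cells at 600 cells/µl were incubated for 1 h and then treated for 48h with the Enzo Screen-Well FDA Approved Drug Library v2.0 at 25µM, with DMSO at 0.9% (v/v) final. Compounds that reduced counts below 20% of controls were retested in 10-fold dilutions down to 25nM. Cell count and mean cell size, taken as forward scatter area, were measured by flow cytometry relative to solvent-only controls. Each plate carried 6-12 controls, and values are means of 3 biological replicates.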

Jurkat [2] = assay: cell count relative to DMSO control (fraction of control); higher = more cells (less growth inhibition); settings: 48 h

SMILES | mean cell size (Jurkat [1]) | cell count (Jurkat [2])
Cc1ncc([N+](=O)[O-])n1CCO [Metronidazole] (concentration: 25 µM) | 0.928 ± 0.012 | 0.75 ± 0.047
COc1cc2nc(N(C)CCCNC(=O)C3CCCO3)nc(N)c2cc1OC (configuration not stated) [Alfuzosin] (concentration: 25 µM) | 0.952 ± 0.029 | 0.41 ± 0.14
CC(=O)Oc1ccccc1C(=O)Nc1ncc([N+](=O)[O-])s1 [Nitazoxanide] (concentration: 2.5 µM) | 0.9325 ± 0.0054 | 0.862 ± 0.091
C[C@@H]1C[C@H]2[C@@H]3CCC4=CC(=O)C=C[C@]4(C)[C@@]3(F)[C@@H](O)C[C@]2(C)[C@@]1(O)C(=O)CO [Dexamethasone] (concentration: 25 µM) | 0.917 ± 0.019 | 0.819 ± 0.11
C[N+](C)(C)CCOC(N)=O [Carbachol (Carbamylcholine ) Chloride] (concentration: 25 µM) | 0.962 ± 0.019 | 1.13 ± 0.12
C[C@@](Cc1ccc(O)c(O)c1)(NN)C(=O)O [Carbidopa] (concentration: 25 µM) | 0.939 ± 0.027 | 0.439 ± 0.09
CCCc1nc(C)c2c(=O)nc(-c3cc(S(=O)(=O)N4CCN(CC)CC4)ccc3OCC)[nH]n12 [Vardenafil] (concentration: 25 µM) | 0.966 ± 0.021 | 0.646 ± 0.099
CC(C)NCC(O)COc1ccc(CC(N)=O)cc1 (racemic) [(±)-Atenolol] (concentration: 25 µM) | 0.836 ± 0.018 | 1.14 ± 0.087
O=C(CCCN1CCC(O)(c2ccc(Cl)cc2)CC1)c1ccc(F)cc1 [Haloperidol] (concentration: 25 µM) | 1.04 ± 0.057 | 0.609 ± 0.16
NC1=NCC2c3ccccc3Cc3ccccc3N12 (configuration not stated) [Epinastine·HCl] (concentration: 25 µM) | 0.951 ± 0.014 | 1.06 ± 0.077
CCCC(CCC)C(=O)O [Valproate·Na] (concentration: 25 µM) | 0.999 ± 0.025 | 1.01 ± 0.096
CCCCCOC(=O)Nc1nc(=O)n([C@@H]2O[C@H](C)[C@@H](O)[C@H]2O)cc1F [Capecitabine] (concentration: 25 µM) | 0.957 ± 0.019 | 1.01 ± 0.091
CCc1nn(CCCN2CCN(c3cccc(Cl)c3)CC2)c(=O)n1CCOc1ccccc1 [Nefazodone·HCl] (concentration: 25 µM) | 0.924 ± 0.015 | 0.601 ± 0.02
COC(=O)Nc1nc2cc(C(=O)c3ccccc3)ccc2[nH]1 [Mebendazole] (concentration: 250 nM) | 0.965 ± 0.029 | 0.686 ± 0.074
Cc1cc(C2CCCCC2)n(O)c(=O)c1 [Ciclopirox] (concentration: 2.5 µM) | 1.14 ± 0.032 | 0.395 ± 0.07
C[C@]12CCC(=O)C=C1CC[C@@H]1[C@@H]2[C@@H](O)C[C@@]2(C)[C@H]1CC[C@]2(O)C(=O)CO [Hydrocortisone] (concentration: 25 µM) | 0.9165 ± 0.0081 | 0.72 ± 0.092
CN1CCN(C2=Nc3cc(Cl)ccc3Nc3ccccc32)CC1 [Clozapine] (concentration: 25 µM) | 0.966 ± 0.025 | 0.494 ± 0.17
CCOC(=O)[C@H](CCc1ccccc1)N[C@@H](C)C(=O)N1CCC[C@H]1C(=O)O [Enalapril] (concentration: 25 µM) | 1.01 ± 0.029 | 0.733 ± 0.042
CNS(=O)(=O)Cc1ccc2[nH]cc(CCN(C)C)c2c1 [Sumatriptan Succinate] (concentration: 25 µM) | 0.955 ± 0.031 | 0.738 ± 0.1
CCCc1nc2c(C)cc(-c3nc4ccccc4n3C)cc2n1Cc1ccc(-c2ccccc2C(=O)O)cc1 [Telmisartan] (concentration: 25 µM) | 0.951 ± 0.032 | 0.725 ± 0.051
Nc1ccn([C@@H]2O[C@H](CO)[C@@H](O)[C@@H]2O)c(=O)n1 [Cytarabine] (concentration: 25 nM) | 1.18 ± 0.05 | 0.297 ± 0.088
NNc1nncc2ccccc12 [Hydralazine·HCl] (concentration: 25 µM) | 0.98 ± 0.075 | 0.537 ± 0.045
COc1ccc(CC(C)NCC(O)c2ccc(O)c(NC=O)c2)cc1 (configuration not stated) [Formoterol] (concentration: 25 µM) | 0.992 ± 0.033 | 0.808 ± 0.044
CN(C)C(=O)C(CCN1CCC(O)(c2ccc(Cl)cc2)CC1)(c1ccccc1)c1ccccc1 [Loperamide·HCl] (concentration: 25 µM) | 0.988 ± 0.033 | 0.572 ± 0.18
CCCC(=O)O[C@]1(C(=O)COC(C)=O)CC[C@H]2[C@@H]3C[C@H](F)C4=CC(=O)C=C[C@]4(C)[C@@]3(F)[C@@H](O)C[C@@]21C [Difluprednate] (concentration: 25 µM) | 0.935 ± 0.037 | 0.605 ± 0.14
CN(C)CCOC(c1ccccc1)c1ccccc1.Cn1c(=O)c2[nH]c(Cl)nc2n(C)c1=O [Dimenhydrinate] (concentration: 25 µM) | 1.05 ± 0.051 | 0.558 ± 0.15

SMILES | mean cell size (Jurkat [1]) | cell count (Jurkat [2])
CC(C)Nc1cccnc1N1CCN(C(=O)c2cc3cc(NS(C)(=O)=O)ccc3[nH]2)CC1 [Delavirdine Mesylate] (concentration: 25 µM) | 0.942 ± 0.036 | 0.887 ± 0.099
CN(Cc1ccc(C(C)(C)C)cc1)Cc1cccc2ccccc12 [Butenafine·HCl] (concentration: 25 µM) | 0.97 ± 0.031 | 0.793 ± 0.076
CC1=C(/C=C/C(C)=C/C=C/C(C)=C/C(=O)O)C(C)(C)CCC1 [Tretinoin] (concentration: 25 µM) | 0.88 ± 0.031 | 1.02 ± 0.11
NC(=O)NO [Hydroxyurea] (concentration: 25 µM) | 0.958 ± 0.017 | 1.06 ± 0.099
CO[C@H]1/C=C/O[C@@]2(C)Oc3c(C)c(O)c4c(O)c(c(/C=N/N5CCN(C)CC5)c(O)c4c3C2=O)NC(=O)/C(C)=C\C=C\[C@H](C)[C@H](O)[C@@H](C)[C@@H](O)[C@@H](C)[C@H](OC(C)=O)[C@@H]1C [Rifampin (Rifampicin)] (concentration: 25 µM) | 0.964 ± 0.0034 | 0.765 ± 0.035
CCCCCCCCCCCCCCCC(=O)O[C@@H]1[C@@H](O)[C@@H](O)[C@@H]([C@H](NC(=O)[C@@H]2C[C@@H](CCC)CN2C)[C@H](C)Cl)O[C@@H]1SC [Clindamycin Palmitate·HCl] (concentration: 25 µM) | 1 ± 0.044 | 0.725 ± 0.025
COc1cc2ncnc(Nc3ccc(F)c(Cl)c3)c2cc1OCCCN1CCOCC1 [Gefitinib] (concentration: 2.5 µM) | 1.04 ± 0.045 | 0.736 ± 0.11
CC[C@@H]([C@H](C)O)n1ncn(-c2ccc(N3CCN(c4ccc(OC[C@@H]5CO[C@@](Cn6cncn6)(c6ccc(F)cc6F)C5)cc4)CC3)cc2)c1=O [Posaconazole] (concentration: 25 µM) | 1.02 ± 0.032 | 1.016 ± 0.0028
COc1ccc(Cl)cc1C(=O)NCCc1ccc(S(=O)(=O)NC(=O)NC2CCCCC2)cc1 [Glyburide] (concentration: 25 µM) | 1.02 ± 0.051 | 0.806 ± 0.047
Cc1ccc(NC(=O)c2ccc(CN3CCN(C)CC3)cc2)cc1Nc1nccc(-c2cccnc2)n1 [Imatinib Mesylate] (concentration: 25 µM) | 0.968 ± 0.032 | 0.589 ± 0.07
CC(=O)N[C@H]1[C@H]([C@H](O)[C@H](O)CO)OC(C(=O)O)=C[C@@H]1NC(=N)N [Zanamivir] (concentration: 25 µM) | 0.993 ± 0.052 | 0.647 ± 0.18
Clc1ccc(C(Cn2ccnc2)OCc2csc3c(Cl)cccc23)c(Cl)c1 (configuration not stated) [Sertaconazole] (concentration: 25 µM) | 1.04 ± 0.05 | 0.801 ± 0.11
CCCCCCCCc1ccc(CCC(N)(CO)CO)cc1 [Fingolimod] (concentration: 25 µM) | 1.03 ± 0.035 | 0.953 ± 0.12
N#Cc1ccc(C(c2ccc(C#N)cc2)n2cncn2)cc1 [Letrozole] (concentration: 25 µM) | 1.01 ± 0.028 | 0.798 ± 0.019
N=C(NCCCCCCNC(=N)NC(=N)Nc1ccc(Cl)cc1)NC(=N)Nc1ccc(Cl)cc1 [Chlorhexidine Dihydrochloride] (concentration: 2.5 µM) | 0.986 ± 0.017 | 0.763 ± 0.045
CCC[C@H](N[C@@H](C)C(=O)N1[C@H](C(=O)O)C[C@@H]2CCCC[C@@H]21)C(=O)OCC [Perindopril Erbumine] (concentration: 25 µM) | 0.995 ± 0.051 | 0.637 ± 0.091
CN1CCCC(n2nc(Cc3ccc(Cl)cc3)c3ccccc3c2=O)CC1 (configuration not stated) [Azelastine·HCl] (concentration: 25 µM) | 0.923 ± 0.037 | 0.457 ± 0.02
Cc1cccc(C)c1NC(=O)C1CCCCN1C (configuration not stated) [Mepivacaine·HCl] (concentration: 25 µM) | 0.91 ± 0.035 | 1.31 ± 0.14
CCN(CC)CCNC(=O)c1ccc(N)cc1 [Procainamide·HCl] (concentration: 25 µM) | 1.03 ± 0.025 | 0.935 ± 0.17
Nc1nc(=O)[nH]cc1F [Flucytosine] (concentration: 25 µM) | 0.997 ± 0.035 | 0.919 ± 0.025
NC(=O)c1ncn([C@@H]2O[C@H](CO)[C@@H](O)[C@H]2O)n1 [Ribavirin] (concentration: 25 µM) | 0.9983 ± 0.0034 | 0.625 ± 0.077
CC(C)(C)NC(=O)[C@@H]1C[C@@H]2CCCC[C@@H]2CN1C[C@@H](O)[C@H](Cc1ccccc1)NC(=O)[C@H](CC(N)=O)NC(=O)c1ccc2ccccc2n1 [Saquinavir Mesylate] (concentration: 25 µM) | 0.963 ± 0.0039 | 0.648 ± 0.065
CN(C)CCC=C1c2ccccc2C=Cc2ccccc21 [Cyclobenzaprine·HCl] (concentration: 25 µM) | 1 ± 0.041 | 0.631 ± 0.094
CO[C@@]1(NC(=O)C2SC(=C(C(N)=O)C(=O)O)S2)C(=O)N2C(C(=O)O)=C(CSc3nnnn3C)CS[C@@H]21 (some centres not stated) [Cefotetan Disodium] (concentration: 25 µM) | 0.951 ± 0.017 | 0.831 ± 0.075
C[C@H](CCC(=O)O)[C@H]1CC[C@H]2[C@@H]3[C@@H](O)C[C@@H]4C[C@H](O)CC[C@]4(C)[C@H]3CC[C@]12C [Ursodiol] (concentration: 25 µM) | 1.01 ± 0.031 | 0.718 ± 0.096
